Test results published in PubChem BioAssay (Tox21).
Results filed as inconclusive are left out. Activity calls are given as the source filed them. Unless noted, the call rests on the fitted dose curve.

How the values were obtained:
[1] = Nuclear factor erythroid 2-related factor 2/antioxidant responsive element (Nrf2/ARE) small molecule agonists: qHTS cell viability counter screen in human keratinocytes (AID 1919968; active means well fitted curve in the direction sought with a large enough effect in the repeat runs; an effect the other way counts as inactive or inconclusive; further: nearly all actives have a fitted effect of over 55% in size)
Method in brief: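 KeratinoSens cells (HaCaT keratinocytes stably carrying an ARE-luciferase reporter) were seeded at 1,500 cells/well and rested 5 h at 37 C/5% CO2. They were then exposed to compounds in DMSO for 23 h. Viability was read by CellTiter-Fluor fluorescence after 1 h.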

[2] = Nuclear factor erythroid 2-related factor 2/antioxidant responsive element (Nrf2/ARE) small molecule agonists: luciferase reporter gene qHTS assay in human keratinocytes (AID 1919969); further: nearly all actives have a fitted effect of over 35% in size
[3] = target: Gonadotropin-releasing hormone receptor (Homo sapiens) (UniProt P30968); assay: Human gonadotropin-releasing hormone receptor (GnRHR) small molecule agonists, calcium flux assay in GnRHR-HEK293 cells (AID 1920063); further: nearly all actives have a fitted effect of over 35% in size
Gonadotropin-releasing hormone receptor (Homo sapiens), sequence (P30968 whole entry, looked up): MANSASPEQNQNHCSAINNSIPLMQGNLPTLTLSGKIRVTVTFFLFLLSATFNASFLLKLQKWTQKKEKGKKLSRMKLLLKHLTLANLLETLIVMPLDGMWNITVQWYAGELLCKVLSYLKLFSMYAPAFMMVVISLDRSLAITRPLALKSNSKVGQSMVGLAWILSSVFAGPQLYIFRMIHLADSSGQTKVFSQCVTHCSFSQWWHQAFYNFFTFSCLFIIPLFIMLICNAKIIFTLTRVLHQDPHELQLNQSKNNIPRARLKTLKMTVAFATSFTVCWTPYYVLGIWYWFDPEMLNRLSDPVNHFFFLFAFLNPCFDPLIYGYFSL
Method in brief: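 HEK293 cells stably expressing human GnRHR were plated 18 h at 37 °C, loaded with calcium dye 1 h at 37 °C, then given compound in agonist mode; fluorescence (Ex/Em 480/540) read kinetically for 3 min at 1 s intervals.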

[4] = target: KiSS-1 receptor (Homo sapiens) (UniProt Q969F8); assay: Human kisspeptin (KISS1R) small molecule agonists, calcium flux assay in KISS1R-HEK293 cells (AID 1920064; active means well fitted curve in the direction sought with a large enough effect in the repeat runs; an effect the other way counts as inactive or inconclusive)
KiSS-1 receptor (Homo sapiens), sequence (Q969F8 whole entry, looked up): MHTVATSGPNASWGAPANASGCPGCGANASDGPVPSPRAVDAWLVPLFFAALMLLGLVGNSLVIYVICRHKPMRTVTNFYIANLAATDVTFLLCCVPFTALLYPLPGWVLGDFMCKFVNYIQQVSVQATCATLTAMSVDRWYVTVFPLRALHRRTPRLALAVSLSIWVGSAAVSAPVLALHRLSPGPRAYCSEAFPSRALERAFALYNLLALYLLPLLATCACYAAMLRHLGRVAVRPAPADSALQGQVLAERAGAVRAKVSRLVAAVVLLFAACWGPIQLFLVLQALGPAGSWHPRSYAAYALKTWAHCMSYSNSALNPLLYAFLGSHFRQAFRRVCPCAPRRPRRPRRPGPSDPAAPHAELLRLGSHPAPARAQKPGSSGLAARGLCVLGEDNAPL
Method in brief: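 HEK293 cells stably expressing human KISS1R were plated 18 h at 37 °C, loaded with calcium dye for 1 h at 37 °C, then given compound by pin tool. Fluorescence (Ex/Em 480/540) was read kinetically for 3 min.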

[5] = G protein-coupled receptor (GPCR) small molecule agonists, calcium flux assay: HEK293 wild type cell line counter screen (AID 1920065)
Method in brief: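 Cells were plated and cultured 18 h at 37 C/5% CO2, then loaded with calcium dye for 1 h at 37 C. Compounds in DMSO were pin-transferred in agonist mode, and fluorescence (Ex/Em 480/540) was read kinetically for 3 min at 1 s intervals.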

[6] = p53 small molecule agonists, cell-based qHTS assay with human liver microsomes (AID 1963577)
Method in brief: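 p53RE-bla cells, 4,000/well, compound added after 5 h, with human liver microsomes 0.5 mg/mL and NADPH 0.5 mg/mL final; 16 h at 37 C, then LiveBLAzer 2 h RT, fluorescence.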

[7] = p53 small molecule agonists, cell-based qHTS assay with rat liver microsomes (AID 1963578)
Method in brief: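 p53RE-bla cells, 4,000/well, pre-incubated 5 h, then given compounds plus rat liver microsomes (0.5 mg/mL final) and NADPH (0.5 mg/mL final). Incubation 16 h at 37 C; beta-lactamase reporter read by LiveBLAzer fluorescence after 2 h at room temperature.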

[8] = p53 small molecule agonists, cell-based qHTS assay with human liver microsomes: qHTS cell viability counter screen (AID 1963579); further: nearly all actives have a fitted effect of over 45% in size
Method in brief: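 p53RE-bla cells, 4,000/well, dosed 5 hours after plating, with human liver microsomes (0.5 mg/mL final) plus NADPH (0.5 mg/mL final), 16 hours at 37 C. Viability read as CellTiter-Glo luminescence after 30 min at room temperature.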

[9] = p53 small molecule agonists, cell-based qHTS assay with rat liver microsomes: qHTS cell viability counter screen (AID 1963580); further: nearly all actives have a fitted effect of over 45% in size
Method in brief: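 Viability is assessed in parallel with the p53 reporter read: HCT-116 p53RE-bla cells receive compounds plus rat microsomes and NADPH (0.5 mg/mL final apiece), incubate 16 h at 37 C, and then CellTiter-Glo luminescence is recorded.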

[10] = p53 small molecule agonists, cell-based qHTS assay: qHTS cell viability counter screen (AID 1963581); further: nearly all actives have a fitted effect of over 45% in size
Method in brief: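 p53RE-bla HCT-116 cells were exposed to compounds for 16 h at 37 C; after the beta-lactamase FRET read in the same wells, CellTiter-Glo was added and luminescence (intracellular ATP) read after 30 min at room temperature.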

[11] = p53 small molecule agonists, cell-based qHTS assay (AID 1963582; active means well fitted activation curve with a large enough effect in the signal ratio in the repeat runs, not every such curve was filed as active; the % refers to the signal ratio)
Method in brief: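 p53RE-bla beta-lactamase reporter cells rested 5 h at 37 C/5% CO2, then received compounds in DMSO by pin transfer and were incubated 16 h at 37 C. LiveBLAzer B/G FRET substrate was loaded for 2 h at room temperature before fluorescence reading.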

[12] = target: 5-hydroxytryptamine receptor 2A (Homo sapiens) (UniProt P28223); assay: 5-hydroxytryptamine receptor 2A (HTR2A) small molecule agonists, cell-based qHTS assay (AID 1963587); further: nearly all actives have a fitted effect of over 30% in size; further: potency means the concentration at half of the fitted maximal effect
5-hydroxytryptamine receptor 2A (Homo sapiens), sequence (P28223 whole entry, looked up): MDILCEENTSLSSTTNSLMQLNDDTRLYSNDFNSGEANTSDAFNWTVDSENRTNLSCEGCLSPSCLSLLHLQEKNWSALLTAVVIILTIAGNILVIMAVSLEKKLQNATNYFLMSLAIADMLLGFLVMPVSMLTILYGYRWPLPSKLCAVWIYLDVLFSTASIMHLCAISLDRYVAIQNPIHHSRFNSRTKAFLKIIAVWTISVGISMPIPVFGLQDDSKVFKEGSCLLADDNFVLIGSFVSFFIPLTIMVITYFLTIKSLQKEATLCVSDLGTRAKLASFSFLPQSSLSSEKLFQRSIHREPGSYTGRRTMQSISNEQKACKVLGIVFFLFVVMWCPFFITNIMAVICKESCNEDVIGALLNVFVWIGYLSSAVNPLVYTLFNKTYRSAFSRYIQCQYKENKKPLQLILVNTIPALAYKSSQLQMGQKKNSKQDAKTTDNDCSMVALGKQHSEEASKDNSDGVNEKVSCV
Method in brief: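 CHO cells stably expressing human HTR2A, plated 18 h, loaded with calcium dye 1 h at 37 C. Agonist mode: compounds added and intracellular calcium fluorescence recorded kinetically for 2 min at 1 sec intervals.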

[13] = target: Muscarinic acetylcholine receptor M1 (Homo sapiens) (UniProt P11229); assay: Cholinergic receptor muscarinic 1 (CHRM1) small molecule antagonists, cell-based qHTS assay (AID 1963588); further: nearly all actives have a fitted effect of over 40% in size
Muscarinic acetylcholine receptor M1 (Homo sapiens), sequence (P11229 whole entry, looked up): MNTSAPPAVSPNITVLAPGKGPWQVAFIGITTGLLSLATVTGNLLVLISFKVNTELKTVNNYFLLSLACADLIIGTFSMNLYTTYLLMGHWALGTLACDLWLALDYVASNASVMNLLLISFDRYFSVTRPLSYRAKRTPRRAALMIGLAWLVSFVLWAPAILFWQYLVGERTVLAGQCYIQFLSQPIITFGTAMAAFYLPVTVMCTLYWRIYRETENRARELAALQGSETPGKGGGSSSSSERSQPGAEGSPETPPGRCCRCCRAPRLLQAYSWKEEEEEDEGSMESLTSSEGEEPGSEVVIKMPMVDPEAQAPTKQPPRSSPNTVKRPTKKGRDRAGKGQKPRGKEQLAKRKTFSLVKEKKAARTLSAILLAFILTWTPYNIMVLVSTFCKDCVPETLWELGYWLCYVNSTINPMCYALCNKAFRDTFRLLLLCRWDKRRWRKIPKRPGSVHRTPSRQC
Method in brief: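 CHRM1-CHO calcium-flux assay, antagonist mode. Cells were seeded 18 h, dye-loaded 1 h at 37 C and given compound for 5 min at RT, then acetylcholine was added at 50nM. FDSS fluorescence was read 3 min; 15 concentrations, three runs.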

[14] = target: Muscarinic acetylcholine receptor M1 (Homo sapiens) (UniProt P11229); assay: Cholinergic receptor muscarinic 1 (CHRM1) small molecule agonists, cell-based qHTS assay (AID 1963589); further: nearly all actives have a fitted effect of over 35% in size
Method in brief: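 CHO cells stably expressing human CHRM1, seeded 18 h at 37 C/5% CO2, dye-loaded 1 h at 37 C, then given compound in agonist mode; intracellular calcium fluorescence read kinetically at 1 s intervals. Fifteen concentrations, three independent runs.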

[15] = cAMP Responsive Elements (CRE) small molecule agonists, cell-based qHTS assay (AID 1963590)
Method in brief: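 CRE-bla HEK 293T cells in DMEM with 10% dialyzed FBS, NEAA, pyruvate and 25 mM HEPES were plated 18 h at 37 C/5% CO2, then exposed to compounds in DMSO for 3 h before LiveBLAzer B/G FRET substrate addition.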

[16] = cAMP Responsive Elements (CRE) small molecule antagonists, cell-based qHTS assay (AID 1963591; active means well fitted inhibition curve with a large enough effect in the signal ratio in the repeat runs, not every such curve was filed as active; the % refers to the signal ratio)
Method in brief: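 CRE-bla HEK293T cells were plated 18 h at 37 °C/5% CO2, pinned with compound in DMSO, then stimulated with NKH477 at 0.25 uM final for 3 h. LiveBLAzer B/G FRET substrate was added and plates incubated 2 h at room temperature.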

[17] = target: Beta-2 adrenergic receptor (Homo sapiens) (UniProt P07550); assay: Adrenergic beta2 receptor (ADRB2) small molecule antagonists, cell-based qHTS assay (AID 1963592); further: series mostly up to about 92 µM; nearly all actives have a fitted effect of over 50% in size
Beta-2 adrenergic receptor (Homo sapiens), sequence (P07550 whole entry, looked up): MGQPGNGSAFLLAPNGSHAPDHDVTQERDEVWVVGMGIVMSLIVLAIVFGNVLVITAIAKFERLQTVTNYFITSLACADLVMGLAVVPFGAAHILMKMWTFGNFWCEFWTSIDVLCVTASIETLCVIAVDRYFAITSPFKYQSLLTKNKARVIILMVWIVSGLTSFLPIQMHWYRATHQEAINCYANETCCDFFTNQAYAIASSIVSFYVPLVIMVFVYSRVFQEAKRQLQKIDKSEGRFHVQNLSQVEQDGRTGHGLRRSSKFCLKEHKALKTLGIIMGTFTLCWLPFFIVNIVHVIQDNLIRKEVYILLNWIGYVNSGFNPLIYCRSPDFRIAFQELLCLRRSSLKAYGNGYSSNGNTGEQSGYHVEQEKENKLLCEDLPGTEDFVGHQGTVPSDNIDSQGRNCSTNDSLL
Method in brief: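 Cells (CHO, stable ADRB2 overexpression) incubated 18-20hr at 37C; compounds added from DMSO; agonist mix (1nM isoproterenol, 100uM IBMX, 25uM Ro-20-1724) added; 0.5hr RT; d2-cAMP and anti-cAMP-cryptate added; 1hr RT; 665/615 nm read.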

[18] = target: Beta-2 adrenergic receptor (Homo sapiens) (UniProt P07550); assay: Adrenergic beta2 receptor (ADRB2) small molecule agonists, cell-based qHTS assay (AID 1963593);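 further: CHO cells stably overexpressing human ADRB2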
Method in brief: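 CHO cells stably over-expressing ADRB2 were plated overnight at 37C, then dosed with compounds plus a stimulation mix containing 100uM IBMX and 25uM Ro-20-1724 for 0.5hr at room temperature. cAMP was measured by HTRF competition, 1hr.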

[19] = target: D(2) dopamine receptor (Homo sapiens) (UniProt P14416); assay: Dopamine D2 receptor (DRD2) small molecule antagonists, cell-based qHTS assay (AID 1963595; active means well fitted inhibition curve with a large enough effect in the signal ratio in the repeat runs, with a control signal flat; the % refers to the signal ratio)
D(2) dopamine receptor (Homo sapiens), sequence (P14416 whole entry, looked up): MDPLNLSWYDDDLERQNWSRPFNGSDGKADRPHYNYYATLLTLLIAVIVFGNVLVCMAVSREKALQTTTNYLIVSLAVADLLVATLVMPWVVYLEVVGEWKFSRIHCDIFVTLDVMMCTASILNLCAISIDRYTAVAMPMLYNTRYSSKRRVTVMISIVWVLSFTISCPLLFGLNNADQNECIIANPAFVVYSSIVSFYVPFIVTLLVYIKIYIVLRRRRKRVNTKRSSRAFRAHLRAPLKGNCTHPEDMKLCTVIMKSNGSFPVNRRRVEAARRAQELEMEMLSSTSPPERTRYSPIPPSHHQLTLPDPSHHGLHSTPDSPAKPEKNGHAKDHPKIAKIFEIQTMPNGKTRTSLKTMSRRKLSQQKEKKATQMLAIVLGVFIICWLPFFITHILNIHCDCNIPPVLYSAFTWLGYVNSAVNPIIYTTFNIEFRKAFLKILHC
Method in brief: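 In this cell-based antagonist screen, compounds act for 10 min at room temperature before a 30 min challenge with 12 nM quinpirole and 200 nM NKH477. cAMP is quantified by HTRF competition in DRD2-HEK293 cells containing 0.1 mM Ro20-1724.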

[20] = target: D(2) dopamine receptor (Homo sapiens) (UniProt P14416); assay: Dopamine D2 receptor (DRD2) small molecule agonists, cell-based qHTS assay (AID 1963594); further: nearly all actives have a fitted effect of over 35% in size
Method in brief: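 HEK293 cells stably expressing human DRD2, pre-treated with PDE inhibitor Ro20-1724 (0.1 mM final) and compound 10 min at room temperature, then stimulated with NKH477 (200nM […]) for 30 min. cAMP read by HTRF (665/620 nm).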
On the % scale 0 is the no-effect control and ±100 the full control effect.

O=C(NCCc1c[nH]c2ccccc12)c1cccnc1
active: Potency [12] 3.01 µM
inactive: Potency [1] | Potency [2] | Potency [3] | outcome [4] | outcome [5] | Potency [6] | Potency [7] | Potency [8] | Potency [9] | Potency [10] | Potency [11] | Potency [13] | Potency [14] | Potency [15] | Potency [16] | Potency [17] | Potency [18] | Potency [19]

O[C@@H]1CO[C@H]2[C@@H]1OC[C@@H]2O
inactive: Potency [1] | Potency [2] | Potency [3] | outcome [4] | outcome [5] | Potency [6] | Potency [7] | Potency [8] | Potency [9] | Potency [10] | Potency [11] | Potency [12] | Potency [13] | Potency [14] | Potency [15] | Potency [16] | Potency [17] | Potency [18] | Potency [20] | Potency [19]

N#CC1(N)CCCCC1
inactive: Potency [1] | Potency [2] | Potency [3] | outcome [4] | outcome [5] | Potency [6] | Potency [7] | Potency [8] | Potency [9] | Potency [10] | Potency [11] | Potency [12] | Potency [13] | Potency [14] | Potency [15] | Potency [16] | Potency [17] | Potency [20] | Potency [19]

CCOC(=O)c1ccc(I)cc1
inactive: Potency [1] | Potency [2] | Potency [3] | outcome [4] | outcome [5] | Potency [6] | Potency [7] | Potency [8] | Potency [9] | Potency [10] | Potency [11] | Potency [12] | Potency [13] | Potency [14] | Potency [15] | Potency [16] | Potency [17] | Potency [20] | Potency [19]

CCc1nccnc1CC
inactive: activity change, negative = cytotoxicity [1] 5.52% [at 19 µM] | activity, positive = activation [2] 0.453% [at 19 µM] | activity change [3] -0.658% [at 11.8 µM, stronger effect = higher value] | activation [4] 1.62% [at 15.8 µM] | activation [5] -0.595% [at 11.8 µM] | activation [6] 3.14% [at 13.5 µM] | activation [7] 1.15% [at 13.6 µM] | activity change, negative = cytotoxicity [8] -2.07% [at 13.5 µM] | activity change, negative = cytotoxicity [9] -5.78% [at 13.5 µM] | activity change, negative = cytotoxicity [10] 1.59% [at 13.5 µM] | activation [11] 3.48% [at 13.5 µM] | activation [15] 0.766% [at 19 µM] | activity change, negative = inhibition [17] -4.86% [at 19 µM] | Potency [18] | activation [20] -2.33% [at 19 µM] | activity change, negative = inhibition [19] -10.9% [at 18.9 µM]

O=C(O)C1CCC1
inactive: Potency [1] | Potency [2] | Potency [3] | outcome [4] | outcome [5] | Potency [6] | Potency [7] | Potency [8] | Potency [9] | Potency [10] | Potency [11] | Potency [12] | Potency [13] | Potency [14] | Potency [15] | Potency [16] | Potency [17] | Potency [18] | Potency [20] | Potency [19]

C=CC(C)C#N (configuration not stated)
inactive: Potency [1] | Potency [2] | Potency [3] | outcome [4] | outcome [5] | Potency [6] | Potency [7] | Potency [8] | Potency [9] | Potency [10] | Potency [11] | Potency [12] | Potency [13] | Potency [14] | Potency [15] | Potency [16] | Potency [17] | Potency [20] | Potency [19]
